PubChem BioAssay (NCATS)
Inconclusive results are not listed. Where a call stands in place of a potency, no number is given. Calls of active or inactive are those of the source. The call rests on the fitted dose curve; in most records, active means well fitted inhibition curve with a large enough effect; inconclusive means small, poorly fitted or top-dose-only effect; inactive means flat fitted curve, though single readings scatter.

Target: Dual specificity protein kinase CLK4 (Homo sapiens) (UniProt Q9HAZ1)
Assay: qHTS Assay for Inhibitors of CDC-like Kinase 4 (ADP-Glo Assay) (AID 1771); further: nearly all actives have a fitted effect of over 70% in size; further: potency means the concentration at half of the fitted maximal effect
Settings: recombinant CLK4, ADP-Glo luminescence; series mostly up to 80 µM
Method in brief: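 In this ADP-Glo format, 1 uM ATP and 100 uM RS peptide served as substrates for 25 nM Clk4 in Mg2+/EGTA/DTT/Triton buffer; reactions ran 1 hr at room temperature before luminescent ADP quantification.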

Chain of Dual specificity protein kinase CLK4 (Homo sapiens) (Q9HAZ1 whole entry, looked up): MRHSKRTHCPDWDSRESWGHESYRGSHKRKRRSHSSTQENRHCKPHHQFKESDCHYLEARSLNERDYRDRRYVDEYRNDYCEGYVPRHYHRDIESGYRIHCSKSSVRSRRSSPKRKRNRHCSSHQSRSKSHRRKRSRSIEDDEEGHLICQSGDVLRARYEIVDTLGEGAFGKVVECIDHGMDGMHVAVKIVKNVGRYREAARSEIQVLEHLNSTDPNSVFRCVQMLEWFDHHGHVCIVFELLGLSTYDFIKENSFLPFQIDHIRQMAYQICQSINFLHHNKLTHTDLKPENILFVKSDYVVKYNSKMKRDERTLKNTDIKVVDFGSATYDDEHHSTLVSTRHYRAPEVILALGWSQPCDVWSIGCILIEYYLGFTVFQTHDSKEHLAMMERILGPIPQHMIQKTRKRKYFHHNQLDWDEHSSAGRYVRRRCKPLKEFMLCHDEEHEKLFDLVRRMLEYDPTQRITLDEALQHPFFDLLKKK

SMILES	Potency
CS(=O)(=O)Nc1cccc(-c2ccc3ncnc(NCCN4CCOCC4)c3c2)c1	8.91 µM (active)
COCCn1c(=O)c(C)nc2cnc(N(C)C)nc21	inactive
COc1ccc2[nH]cc(CCNc3ncnc4ccc(-c5cccnc5)cc34)c2c1	2.24 µM (active)
Cn1c(=O)c(-c2cccc(C#N)c2)nc2cnc(Oc3ccccc3)nc21	inactive
O=c1c(-c2cc(F)cc(F)c2)nc2cnc(N3CCOCC3)nc2n1Cc1cccs1	inactive
CNc1ncnc2ccc(-c3ccccc3CN(C)C)cc12	12.6 µM (active)
CN(C)C(=O)c1ccc(-c2cc(Nc3ccccc3)ncn2)cc1	14.1 µM (active)
COc1cccc(Nc2ncc3ncc(=O)n(CCc4ccccc4)c3n2)c1	0.282 µM (active)
O=c1c(-c2ccc(F)cc2)nc2cnc(N3CCNCC3)nc2n1C1CC1	inactive
COc1ccc(-c2nc3cnc(Nc4cccc(OC)c4)nc3n(C[C@H]3CCCO3)c2=O)cc1	inactive
COc1cccc(-c2ccc3ncnc(NCc4ccccc4)c3c2)c1	2.24 µM (active)
Cc1ccccc1-c1cc(N(C)C)ncn1	inactive
Cc1cccc(CNc2cc(-c3c(C)noc3C)ncn2)c1	15.8 µM (active)
COc1ccccc1CNc1cc(-c2c(C)noc2C)ncn1	17.8 µM (active)
Cn1c(=O)c(-c2ccc(Cl)cc2)nc2cnc(N3CCOCC3)nc21	inactive
COc1ncc2nc(C)c(=O)n(C3CC3)c2n1	inactive
Cc1noc(C)c1-c1ccc2ncnc(N3CCN(C)CC3)c2c1	10 µM (active)
CN(C)c1ccc(-c2ccc3ncnc(-n4ccnc4)c3c2)cc1	4.47 µM (active)
CCNc1ncc2ncc(=O)n(CCOC)c2n1	11.2 µM (active)
COc1ccccc1-c1cncnc1NCCNC(C)=O	inactive

Target: Dual specificity protein kinase CLK4 (Homo sapiens) (UniProt Q9HAZ1)
Assay: qHTS Assay for Inhibitors of CDC-like Kinase 4 (ADP-FP Assay) (AID 1795); further: nearly all actives have a fitted effect of over 60% in size; further: potency means the concentration at half of the fitted maximal effect
Settings: Transcreener ADP fluorescence polarization; series mostly up to 50 µM
Method in brief: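 Recombinant Clk4 (6.25 nM) phosphorylated 100 uM RS repeat peptide with 1 uM ATP in 25 mM Tris pH 7.5, 10 mM MgCl2, 0.5 mM EGTA, 2.5 mM DTT, 0.01% Triton X-100 for 1 h. ADP was detected by Transcreener ADP2 competitive fluorescence polarization after 30 min at room temperature.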

SMILES	Potency
COc1ncc2nc(-c3ccccc3)c(=O)n(-c3ccccc3)c2n1	inactive
COc1cccc(-c2ccc3ncnc(NCc4ccccc4)c3c2)c1	0.794 µM (active)
O=c1cnc2cncnc2n1Cc1ccccc1Cl	inactive

Target: Ubiquitin carboxyl-terminal hydrolase 1 (Homo sapiens) (UniProt O94782)
Assay: Inhibitors of USP1/UAF1: Pilot qHTS (AID 504865);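 further: rhodamine fluorescence freed from ubiquitin-rhodamine substrate followed over time; top concentration of the series differs between compounds; nearly all actives have a fitted effect of over 35% in size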
Settings: purified USP1/UAF1, Ub-rhodamine cleavage fluorescence; series mostly up to 54.9 µM
Method in brief: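 USP1/UAF1 complex at 1 nM preincubated 15 min at room temperature with compound, then Ub-Rho substrate added at 150 nM final. Fluorescence (480/540 nm) read kinetically in 50 mM HEPES pH 7.8, 0.5 mM EDTA, 1 mM TCEP, 0.1 mg/ml BSA, 0.01% Tween-20.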

Chain of Ubiquitin carboxyl-terminal hydrolase 1 (Homo sapiens) (O94782 whole entry, looked up): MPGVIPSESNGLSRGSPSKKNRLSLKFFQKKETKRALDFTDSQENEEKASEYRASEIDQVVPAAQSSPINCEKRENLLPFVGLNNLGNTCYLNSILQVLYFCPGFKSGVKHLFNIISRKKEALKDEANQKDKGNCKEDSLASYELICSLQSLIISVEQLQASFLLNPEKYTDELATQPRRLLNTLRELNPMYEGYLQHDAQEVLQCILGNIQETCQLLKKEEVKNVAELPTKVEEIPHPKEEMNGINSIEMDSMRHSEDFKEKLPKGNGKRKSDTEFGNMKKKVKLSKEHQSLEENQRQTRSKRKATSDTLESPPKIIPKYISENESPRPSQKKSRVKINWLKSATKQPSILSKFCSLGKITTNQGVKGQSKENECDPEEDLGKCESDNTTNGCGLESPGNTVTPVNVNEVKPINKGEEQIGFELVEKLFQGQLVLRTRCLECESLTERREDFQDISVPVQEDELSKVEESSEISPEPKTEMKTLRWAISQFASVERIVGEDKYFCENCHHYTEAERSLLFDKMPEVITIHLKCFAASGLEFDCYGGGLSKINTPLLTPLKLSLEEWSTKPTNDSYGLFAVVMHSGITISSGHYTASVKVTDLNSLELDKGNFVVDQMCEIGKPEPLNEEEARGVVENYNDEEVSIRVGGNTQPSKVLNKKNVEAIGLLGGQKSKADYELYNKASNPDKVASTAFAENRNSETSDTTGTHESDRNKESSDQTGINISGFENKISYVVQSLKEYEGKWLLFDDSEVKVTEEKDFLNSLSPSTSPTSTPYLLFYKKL

SMILES	Potency
Clc1ccccc1-c1ccc2ncnc(N3CCNCC3)c2c1	inactive
CCNc1ncc2nc(-c3cccs3)c(=O)n(C)c2n1	inactive
COCCn1c(=O)c(-c2cn(C)c3ccccc23)nc2cnc(N3CCOCC3)nc21	inactive
COc1ncc2nc(-c3cccs3)c(=O)n(CCc3ccccc3)c2n1	inactive
COc1ncc2nc(-c3ccccc3)c(=O)n(-c3ccccc3)c2n1	inactive
Cc1noc(C)c1-c1nccc(N2CCOCC2)n1	inactive
Cn1c(=O)c(-c2ccc(Cl)cc2)nc2cnc(Nc3ccccc3)nc21	inactive
COc1ccc(Oc2ncc3nc(-c4ccc(Cl)cc4)c(=O)n(C[C@H]4CCCO4)c3n2)cc1	inactive
COc1cccc(Nc2ncc3nc(C)c(=O)n(C4CC4)c3n2)c1	inactive
COc1cccc(Cn2c(=O)c(-c3cc(F)cc(F)c3)nc3cnc(N(C)C)nc32)c1	inactive
CNc1nc(-c2ccc3c(c2)OCO3)nc2ccccc12	inactive
COc1cccc(Cn2c(=O)c(C)nc3cnc(OC)nc32)c1	inactive
Cc1nc2cncnc2n(C2CC2)c1=O	inactive
COc1cccc(Cn2c(=O)cnc3cncnc32)c1	inactive
COCCn1c(=O)c(-c2cc(F)cc(F)c2)nc2cnc(N3CCOCC3)nc21	inactive
CN(C)C(=O)c1ccc(-c2cc(NCc3cccnc3)ncn2)cc1	inactive
Cc1noc(C)c1-c1cc(NCc2cccnc2)ncn1	inactive
CS(=O)(=O)Nc1cccc(-c2ccc3ncnc(NCCN4CCOCC4)c3c2)c1	inactive
COCCn1c(=O)c(C)nc2cnc(N(C)C)nc21	inactive

SMILES	Potency
COc1ccc2[nH]cc(CCNc3ncnc4ccc(-c5cccnc5)cc34)c2c1	inactive
Cn1c(=O)c(-c2cccc(C#N)c2)nc2cnc(Oc3ccccc3)nc21	inactive
O=c1c(-c2cc(F)cc(F)c2)nc2cnc(N3CCOCC3)nc2n1Cc1cccs1	inactive
CNc1ncnc2ccc(-c3ccccc3CN(C)C)cc12	inactive
CN(C)C(=O)c1ccc(-c2cc(Nc3ccccc3)ncn2)cc1	inactive
COc1cccc(Nc2ncc3ncc(=O)n(CCc4ccccc4)c3n2)c1	inactive
O=c1c(-c2ccc(F)cc2)nc2cnc(N3CCNCC3)nc2n1C1CC1	inactive
COc1ccc(-c2nc3cnc(Nc4cccc(OC)c4)nc3n(C[C@H]3CCCO3)c2=O)cc1	inactive
COc1cccc(-c2ccc3ncnc(NCc4ccccc4)c3c2)c1	inactive
Cc1ccccc1-c1cc(N(C)C)ncn1	inactive
COc1ccccc1CNc1cc(-c2c(C)noc2C)ncn1	inactive
Cn1c(=O)c(-c2ccc(Cl)cc2)nc2cnc(N3CCOCC3)nc21	inactive
COc1ncc2nc(C)c(=O)n(C3CC3)c2n1	inactive
Cc1noc(C)c1-c1ccc2ncnc(N3CCN(C)CC3)c2c1	inactive
CN(C)c1ccc(-c2ccc3ncnc(-n4ccnc4)c3c2)cc1	inactive
O=c1cnc2cncnc2n1Cc1ccccc1Cl	inactive
CCNc1ncc2ncc(=O)n(CCOC)c2n1	inactive
COc1ccccc1-c1cncnc1NCCNC(C)=O	inactive
